Assay results as given in PubChem BioAssay (NCATS).
A number with no mark means an inactive call. Calls come from the whole dose curve.

target: Tumor susceptibility gene 101 protein (Homo sapiens) (UniProt Q99816); assay: qHTS Validation Assay for Iinhibitors of HIV-1 Budding by Blocking the Interaction of PTAP/TSG101 (AID 485342); conditions: TSG101-PTAP binding, fluorescence polarization, 4-point titration; series mostly up to 115 µM; fluorescence change: at the top concentration; note: 0% is about no effect
Sequence (Q99816 whole entry, looked up): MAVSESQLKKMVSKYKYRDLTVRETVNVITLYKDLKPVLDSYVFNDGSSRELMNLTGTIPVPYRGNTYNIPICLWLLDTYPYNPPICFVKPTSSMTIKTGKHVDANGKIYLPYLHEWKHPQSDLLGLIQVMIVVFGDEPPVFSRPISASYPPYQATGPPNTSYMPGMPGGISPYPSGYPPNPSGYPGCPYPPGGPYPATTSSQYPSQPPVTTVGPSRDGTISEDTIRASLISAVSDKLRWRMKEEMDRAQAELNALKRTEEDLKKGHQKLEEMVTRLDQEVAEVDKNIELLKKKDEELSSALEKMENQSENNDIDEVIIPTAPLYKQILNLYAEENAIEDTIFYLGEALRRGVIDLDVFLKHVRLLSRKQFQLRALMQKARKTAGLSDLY
From the text: NIH Molecular Libraries Probe Production Network [MLPCN]
NIH Chemical Genomics Center [NCGC]
PI Name: Dr. Eric Freed, NCI
Stages of the HIV-1 replication cycle, specifically virus assembly and release, provide underexploited targets for the development of novel antiviral inhibitors. The late stages of HIV-1 replication are mediated by the Gag precursor protein, Pr55Gag. Expression of Pr55Gag is both necessary and sufficient for the production of virus-like particles from Gag-expressing cells. The Gag protein hijacks key host proteins involved in endocytic machinery of the host cell to promote endosomal processing and viral budding. The budding process requires a direct interaction between a […] (PTAP) motif in the p6 domain of Gag and the cellular endosomal sorting protein known as Tsg101. In this way, the Gag PTAP motif promotes the host cells to recruit viral particles to the plasma membrane where the new viral particles are released, effectively turning the host cells into viral factories. A fluorescence anisotropy assay has been developed to quantitatively measure the PTAP-Tsg101 interaction which can be used to screen for inhibitors of this interaction.
NCGC Assay Protocol Summary:
Two uL of the Tsg101 binding domain in buffer (10 mM HEPES pH 7.5; 0.15 M NaCl, 0.01% Tween 20; 3 mM EDTA;0.1 mM TCEP) was dispensed into Greiner black MB 1536-well plates (final concentration 10 uM). Then, 23 nL of compounds or DMSO were delivered to each well using a pin tool. Finally, 2 uL of a FITC-labeled peptide containing the PTAP motif (1) in the same buffer was dispensed (50 nM final concentration) and the binding was allowed to proceed for 20 min. at r.t. Fluorescent polarization was determined using FITC excitation and polarized emission filters on a Perkin Elmer Viewlux.
Keywords: Tsg101, PTAP, Gag, HIV, fluorescent polarization, MLSMR, MLPCN, NIH Roadmap, qHTS, NCGC

Structure (SMILES)	fluorescence change [%]
C#CCN[C@H](C)Cc1ccccc1	-0.0189
CC(C)(C)c1cc(C=C(C#N)C#N)cc(C(C)(C)C)c1O	-2.52
C[N+](C)(C)CC#CCN1CCCC1=O	-1.65
OCc1cnc[nH]1	5.69
COc1ccc2c(c1)c(CCN1CCOCC1)c(C)n2C(=O)c1cccc(Cl)c1Cl	-21.7
C[N+]1(C)CCN(c2ccccc2)CC1	0.494
NCCc1ccc(S(=O)(=O)F)cc1	2.31
CCCCCCCCCCCCCC(=O)O[C@@H]1[C@@H](C)[C@@]2(O)[C@@H](C=C(CO)C[C@@]3(O)C(=O)C(C)=C[C@@H]23)C2C(C)(C)[C@@]21OC(C)=O (stereo not given in full)	-25.9
C[C@H](Cc1ccc2c(c1)OC(C(=O)O)(C(=O)O)O2)NC[C@H](O)c1cccc(Cl)c1	3.38
N=C(N)c1ccc(CS(=O)(=O)F)cc1	1.81
CN1C2CCC1CC(OC(c1ccccc1)c1ccccc1N)C2 (stereo not given)	4
CCCN(CCC)C1CCc2cccc(O)c2C1 (stereo not given)	0.492
NC(C(=O)O)c1cc(=O)[nH]o1 (stereo not given)	-2.49
CC(=O)c1c(O)c(C)c(O)c(Cc2c(O)c3c(c(C(=O)/C=C/c4ccccc4)c2O)OC(C)(C)C=C3)c1O	-6.17
Nc1ccc(CCN2CCN(c3cccc(C(F)(F)F)c3)CC2)cc1	-9.07
CCN(CCCl)Cc1ccccc1Br	3.58
Cc1o[nH]c(=O)c1CC(N)C(=O)O (stereo not given)	0.0426
CCCN1CCc2cccc3c2[C@H]1Cc1ccc(O)c(O)c1-3	-4.08
CC(C)(C)c1o[nH]c(=O)c1CC(N)C(=O)O (stereo not given)	3.42
CN1CCc2cccc(Cl)c2CC1	-1.06

Structure (SMILES)	fluorescence change [%]
O=[N+]([O-])/C=C/c1ccc2c(c1)OCO2	-0.718
CCCn1c(C)c(C(=O)c2ccc3ccccc3c2)c2ccccc21	-16
COC(=O)N1CCN(C(=O)Cc2ccc(Cl)c(Cl)c2)C(CN2CCCC2)C1 (stereo not given)	3.29
C[N+]1(C)CCc2cc3c(cc2[C@H]1[C@@H]1OC(=O)c2c1ccc1c2OCO1)OCO3	4.5
Cc1c2ccncc2c(C)c2c1[nH]c1ccccc12	4.09
CN1CCC(c2c[nH]c3ccc(O)cc23)CC1	3.03
NC(N)=NOCC[C@H](N)C(=O)O	-1.82
COc1ccc2c(c1)C13CCCCC1C(C2)N(C)CC3 (stereo not given)	5.26
CC1(C(=O)O)C2CCC(O2)C1(C)C(=O)O (stereo not given)	1.86
CCCN(CCC)[C@@H]1CCc2cccc(O)c2C1	-0.782
NC(Cc1ccc(N(CCCl)CCCl)cc1)C(=O)O (stereo not given)	3.74
COc1ccc(CNC(=O)/C=C/c2ccc3[nH]cc(CCN(C)C)c3c2)cc1	4.3
CCCN(CCC)CCc1ccc(O)c(O)c1	3.9
COc1ccc2c(c1)[C@@]13CCCC[C@H]1[C@@H](C2)NCC3	-2.09
N[C@@]1(C(=O)O)CC[C@@H](C(=O)O)C1	3.9
C[N+](C)(C)CCOC(=O)CBr	5.9
COc1ccc2c(c1O)-c1cccc3c1[C@@H](C2)N(C)CC3	3.37
C=CCN1CCC23c4c5ccc(O)c4O[C@H]2C(=O)CC[C@@]3(O)C1C5 (stereo not given in full)	2.98
C[N+]1(C)CCOC(O)(c2ccc(-c3ccc(C4(O)C[N+](C)(C)CCO4)cc3)cc2)C1 (stereo not given)	6.62
CCCN1CCC[C@@H](c2cccc(O)c2)C1	3.03
